Data on 7 compounds can be found in ChEMBL document CHEMBL1961873, “Compounds: GSK PKIS; Assays: Nanosyn kinase panel” (2012).

Molecules are shown by their SMILES.

Assay [1] concerns Proto-oncogene tyrosine-protein kinase receptor Ret (Homo sapiens), P07949 [Y791F]. As to conditions: at 1 µM.
Assay [2] addresses Macrophage-stimulating protein receptor (Homo sapiens) (UniProt Q04912). The following applies: at 0.1 µM.
Assay [3] has the same target. The following applies: at 1 µM.
In assay [4] the target is Proto-oncogene tyrosine-protein kinase ROS (Homo sapiens) (UniProt P08922). As to conditions: at 0.1 µM.
Assay [5] has the same target. As to conditions: at 1 µM.
Assay [6] deals with Proto-oncogene tyrosine-protein kinase Src (Homo sapiens) (UniProt P12931). As to conditions: at 0.1 µM.
For assay [7] the target is unchanged. The following applies: at 1 µM.
Assay [8] addresses Tyrosine-protein kinase Srms (Homo sapiens) (UniProt Q9H3Y6). The following applies: at 0.1 µM.
Assay [9] shares this target. As to conditions: at 1 µM.
The target of assay [10] is Tyrosine-protein kinase SYK (Homo sapiens) (UniProt P43405). As to conditions: at 0.1 µM.
Assay [11] has the same target. The following applies: at 1 µM.
Assay [12] addresses T1, Tyrosine-protein kinase Tec (Homo sapiens) (UniProt P42680).
T1 sequence (whole entry): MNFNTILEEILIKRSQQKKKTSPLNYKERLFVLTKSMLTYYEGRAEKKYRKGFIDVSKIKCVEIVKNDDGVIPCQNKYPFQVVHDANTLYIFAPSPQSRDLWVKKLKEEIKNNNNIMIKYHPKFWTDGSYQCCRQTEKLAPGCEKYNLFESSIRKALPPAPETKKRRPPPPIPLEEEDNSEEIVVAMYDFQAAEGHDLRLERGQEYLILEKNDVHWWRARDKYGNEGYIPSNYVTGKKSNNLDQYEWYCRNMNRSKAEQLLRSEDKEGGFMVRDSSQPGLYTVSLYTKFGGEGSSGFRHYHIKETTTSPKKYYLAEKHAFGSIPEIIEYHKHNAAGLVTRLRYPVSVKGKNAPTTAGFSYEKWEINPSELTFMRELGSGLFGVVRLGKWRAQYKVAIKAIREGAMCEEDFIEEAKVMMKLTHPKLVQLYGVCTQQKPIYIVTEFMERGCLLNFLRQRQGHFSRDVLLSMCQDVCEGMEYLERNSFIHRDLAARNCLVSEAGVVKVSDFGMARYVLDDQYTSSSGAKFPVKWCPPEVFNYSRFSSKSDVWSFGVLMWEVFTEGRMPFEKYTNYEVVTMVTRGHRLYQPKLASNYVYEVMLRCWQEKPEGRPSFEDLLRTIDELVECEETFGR
As to conditions: at 0.1 µM.

Assay [13] deals with T1, Tyrosine-protein kinase Tec (Homo sapiens). As to conditions: at 1 µM.
The target of assay [14] is Angiopoietin-1 receptor (Homo sapiens) (UniProt Q02763). The following applies: at 0.1 µM.
Assay [15] shares this target. As to conditions: at 1 µM.
Assay [16] addresses T2, Non-receptor tyrosine-protein kinase TNK1 (Homo sapiens) (UniProt Q13470).
T2 sequence (whole entry): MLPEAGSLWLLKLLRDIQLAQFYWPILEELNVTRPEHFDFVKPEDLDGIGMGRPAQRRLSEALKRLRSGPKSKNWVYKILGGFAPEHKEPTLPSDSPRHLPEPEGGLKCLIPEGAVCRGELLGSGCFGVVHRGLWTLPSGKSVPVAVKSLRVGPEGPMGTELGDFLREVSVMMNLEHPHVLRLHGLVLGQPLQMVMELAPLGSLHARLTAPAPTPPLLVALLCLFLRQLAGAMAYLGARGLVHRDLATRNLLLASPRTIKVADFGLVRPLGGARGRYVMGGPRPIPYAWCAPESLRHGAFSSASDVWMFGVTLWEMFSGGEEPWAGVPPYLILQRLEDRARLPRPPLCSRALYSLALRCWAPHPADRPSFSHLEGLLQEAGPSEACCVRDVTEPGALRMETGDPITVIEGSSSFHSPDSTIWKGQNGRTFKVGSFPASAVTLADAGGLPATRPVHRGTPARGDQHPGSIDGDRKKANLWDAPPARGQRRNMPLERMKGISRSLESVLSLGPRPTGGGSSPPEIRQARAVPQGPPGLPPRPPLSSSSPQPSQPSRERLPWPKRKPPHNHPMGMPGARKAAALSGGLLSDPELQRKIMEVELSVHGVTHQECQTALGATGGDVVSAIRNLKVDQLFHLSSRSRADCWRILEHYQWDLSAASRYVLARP
The following applies: at 0.1 µM.

The target of assay [17] is T2, Non-receptor tyrosine-protein kinase TNK1 (Homo sapiens). As to conditions: at 1 µM.
Assay [18] deals with Activated CDC42 kinase 1 (Homo sapiens) (UniProt Q07912). As to conditions: at 0.1 µM.
The target is the same in assay [19]. As to conditions: at 1 µM.
Assay [20] concerns the target High affinity nerve growth factor receptor (Homo sapiens) (UniProt P04629). As to conditions: at 0.1 µM.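 Also: each value is a mean of replicate percent inhibition readings against TRKA kinase.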

Proto-oncogene tyrosine-protein kinase ROS (Homo sapiens), sequence (P08922 whole entry): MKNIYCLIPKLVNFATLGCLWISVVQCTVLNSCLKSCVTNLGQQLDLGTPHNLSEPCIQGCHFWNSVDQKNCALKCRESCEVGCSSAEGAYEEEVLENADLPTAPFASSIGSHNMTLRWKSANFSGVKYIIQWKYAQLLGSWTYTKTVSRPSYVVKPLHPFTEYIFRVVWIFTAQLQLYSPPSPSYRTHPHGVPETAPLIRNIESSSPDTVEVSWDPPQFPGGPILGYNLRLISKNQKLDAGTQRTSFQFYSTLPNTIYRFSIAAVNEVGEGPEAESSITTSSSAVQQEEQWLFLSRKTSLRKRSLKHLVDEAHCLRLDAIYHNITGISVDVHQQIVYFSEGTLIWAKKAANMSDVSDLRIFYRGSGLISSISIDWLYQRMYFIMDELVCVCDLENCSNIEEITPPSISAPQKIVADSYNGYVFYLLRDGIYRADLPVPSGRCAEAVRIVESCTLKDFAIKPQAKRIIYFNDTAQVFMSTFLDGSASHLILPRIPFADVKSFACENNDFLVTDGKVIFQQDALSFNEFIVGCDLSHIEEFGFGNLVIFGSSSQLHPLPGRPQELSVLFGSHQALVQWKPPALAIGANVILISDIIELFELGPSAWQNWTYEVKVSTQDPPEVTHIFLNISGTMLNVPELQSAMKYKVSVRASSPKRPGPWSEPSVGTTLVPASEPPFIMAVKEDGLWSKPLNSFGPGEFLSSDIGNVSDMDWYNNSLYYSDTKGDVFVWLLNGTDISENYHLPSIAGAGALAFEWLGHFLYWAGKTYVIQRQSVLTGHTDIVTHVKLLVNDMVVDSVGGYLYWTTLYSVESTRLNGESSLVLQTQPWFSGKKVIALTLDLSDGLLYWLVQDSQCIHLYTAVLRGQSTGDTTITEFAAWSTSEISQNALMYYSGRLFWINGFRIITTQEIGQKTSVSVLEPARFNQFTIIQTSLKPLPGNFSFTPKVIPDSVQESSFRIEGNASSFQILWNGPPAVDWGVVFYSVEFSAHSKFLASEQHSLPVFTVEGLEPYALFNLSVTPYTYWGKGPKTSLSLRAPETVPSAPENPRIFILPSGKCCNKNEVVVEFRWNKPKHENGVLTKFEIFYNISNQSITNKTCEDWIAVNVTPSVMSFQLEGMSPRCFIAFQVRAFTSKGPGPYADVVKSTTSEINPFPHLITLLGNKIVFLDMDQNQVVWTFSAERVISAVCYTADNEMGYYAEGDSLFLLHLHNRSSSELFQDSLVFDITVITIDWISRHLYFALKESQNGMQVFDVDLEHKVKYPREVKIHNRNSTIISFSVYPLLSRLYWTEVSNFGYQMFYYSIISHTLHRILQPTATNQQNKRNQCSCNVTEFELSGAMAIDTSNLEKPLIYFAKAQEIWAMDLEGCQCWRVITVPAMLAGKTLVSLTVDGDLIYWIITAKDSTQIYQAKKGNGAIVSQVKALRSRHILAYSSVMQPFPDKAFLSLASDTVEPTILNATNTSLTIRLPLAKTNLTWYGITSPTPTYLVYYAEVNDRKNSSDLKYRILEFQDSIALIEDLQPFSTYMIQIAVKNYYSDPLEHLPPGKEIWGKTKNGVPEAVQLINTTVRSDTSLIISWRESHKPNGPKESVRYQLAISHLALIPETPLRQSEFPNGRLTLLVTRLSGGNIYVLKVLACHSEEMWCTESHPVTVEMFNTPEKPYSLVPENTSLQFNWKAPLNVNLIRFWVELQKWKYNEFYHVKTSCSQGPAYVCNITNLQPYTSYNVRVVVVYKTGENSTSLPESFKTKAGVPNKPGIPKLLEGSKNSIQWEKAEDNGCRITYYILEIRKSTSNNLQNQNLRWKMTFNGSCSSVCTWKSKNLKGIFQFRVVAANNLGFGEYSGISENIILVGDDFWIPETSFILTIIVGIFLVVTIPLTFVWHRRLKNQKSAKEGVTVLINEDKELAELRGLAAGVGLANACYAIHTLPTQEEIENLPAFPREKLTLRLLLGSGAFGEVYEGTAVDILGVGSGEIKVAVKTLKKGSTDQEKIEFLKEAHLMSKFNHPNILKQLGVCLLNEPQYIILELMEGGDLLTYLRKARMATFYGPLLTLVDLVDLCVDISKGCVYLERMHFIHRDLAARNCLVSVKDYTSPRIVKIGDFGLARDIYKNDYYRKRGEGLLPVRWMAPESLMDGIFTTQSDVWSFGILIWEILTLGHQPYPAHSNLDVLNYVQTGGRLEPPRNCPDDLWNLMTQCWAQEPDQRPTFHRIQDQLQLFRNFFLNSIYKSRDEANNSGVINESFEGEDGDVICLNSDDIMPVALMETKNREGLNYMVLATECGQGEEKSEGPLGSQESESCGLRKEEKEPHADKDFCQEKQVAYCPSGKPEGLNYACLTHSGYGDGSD
Angiopoietin-1 receptor (Homo sapiens), sequence (Q02763 whole entry): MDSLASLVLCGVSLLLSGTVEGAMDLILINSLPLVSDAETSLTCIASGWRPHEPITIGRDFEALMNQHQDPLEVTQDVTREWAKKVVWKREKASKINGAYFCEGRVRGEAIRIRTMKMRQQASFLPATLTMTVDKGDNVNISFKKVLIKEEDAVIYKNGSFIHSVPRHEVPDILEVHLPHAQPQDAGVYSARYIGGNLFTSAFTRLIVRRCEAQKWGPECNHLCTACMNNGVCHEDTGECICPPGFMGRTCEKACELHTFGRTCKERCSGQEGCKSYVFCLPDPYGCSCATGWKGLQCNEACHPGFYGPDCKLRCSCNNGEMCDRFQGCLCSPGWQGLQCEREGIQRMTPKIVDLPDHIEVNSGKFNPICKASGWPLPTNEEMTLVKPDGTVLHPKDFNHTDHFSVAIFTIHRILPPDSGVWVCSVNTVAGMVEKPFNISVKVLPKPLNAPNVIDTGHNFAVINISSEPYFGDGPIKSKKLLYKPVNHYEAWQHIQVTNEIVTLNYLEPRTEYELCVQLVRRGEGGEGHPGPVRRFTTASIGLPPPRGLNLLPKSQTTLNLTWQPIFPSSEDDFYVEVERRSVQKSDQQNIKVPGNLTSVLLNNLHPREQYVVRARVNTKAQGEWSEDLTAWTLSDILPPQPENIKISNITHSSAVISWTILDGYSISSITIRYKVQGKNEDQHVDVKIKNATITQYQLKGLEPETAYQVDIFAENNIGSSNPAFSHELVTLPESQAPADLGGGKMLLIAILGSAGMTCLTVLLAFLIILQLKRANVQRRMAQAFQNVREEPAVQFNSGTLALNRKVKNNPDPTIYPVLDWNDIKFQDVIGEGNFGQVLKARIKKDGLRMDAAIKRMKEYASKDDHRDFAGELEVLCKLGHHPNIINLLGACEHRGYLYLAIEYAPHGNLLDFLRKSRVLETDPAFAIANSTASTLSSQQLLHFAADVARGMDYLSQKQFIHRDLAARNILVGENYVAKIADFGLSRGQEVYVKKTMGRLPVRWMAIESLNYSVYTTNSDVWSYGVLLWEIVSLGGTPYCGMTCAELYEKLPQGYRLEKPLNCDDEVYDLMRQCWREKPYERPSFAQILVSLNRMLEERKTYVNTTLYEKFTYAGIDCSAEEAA
Tyrosine-protein kinase Srms (Homo sapiens), sequence (Q9H3Y6 whole entry): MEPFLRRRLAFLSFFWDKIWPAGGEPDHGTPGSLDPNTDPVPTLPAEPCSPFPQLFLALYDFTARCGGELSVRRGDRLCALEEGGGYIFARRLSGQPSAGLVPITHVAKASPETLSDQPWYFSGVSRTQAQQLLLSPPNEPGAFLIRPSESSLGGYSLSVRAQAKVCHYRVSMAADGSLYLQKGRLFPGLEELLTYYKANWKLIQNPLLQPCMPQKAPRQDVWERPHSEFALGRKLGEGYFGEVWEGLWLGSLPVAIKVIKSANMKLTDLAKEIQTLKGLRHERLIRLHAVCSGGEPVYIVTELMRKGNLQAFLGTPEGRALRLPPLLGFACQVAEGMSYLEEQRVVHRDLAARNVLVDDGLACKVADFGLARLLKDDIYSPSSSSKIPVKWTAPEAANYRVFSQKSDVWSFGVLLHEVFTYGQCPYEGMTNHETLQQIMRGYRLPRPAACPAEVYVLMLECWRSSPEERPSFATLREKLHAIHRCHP
High affinity nerve growth factor receptor (Homo sapiens), sequence (P04629 33-796 limits assumed): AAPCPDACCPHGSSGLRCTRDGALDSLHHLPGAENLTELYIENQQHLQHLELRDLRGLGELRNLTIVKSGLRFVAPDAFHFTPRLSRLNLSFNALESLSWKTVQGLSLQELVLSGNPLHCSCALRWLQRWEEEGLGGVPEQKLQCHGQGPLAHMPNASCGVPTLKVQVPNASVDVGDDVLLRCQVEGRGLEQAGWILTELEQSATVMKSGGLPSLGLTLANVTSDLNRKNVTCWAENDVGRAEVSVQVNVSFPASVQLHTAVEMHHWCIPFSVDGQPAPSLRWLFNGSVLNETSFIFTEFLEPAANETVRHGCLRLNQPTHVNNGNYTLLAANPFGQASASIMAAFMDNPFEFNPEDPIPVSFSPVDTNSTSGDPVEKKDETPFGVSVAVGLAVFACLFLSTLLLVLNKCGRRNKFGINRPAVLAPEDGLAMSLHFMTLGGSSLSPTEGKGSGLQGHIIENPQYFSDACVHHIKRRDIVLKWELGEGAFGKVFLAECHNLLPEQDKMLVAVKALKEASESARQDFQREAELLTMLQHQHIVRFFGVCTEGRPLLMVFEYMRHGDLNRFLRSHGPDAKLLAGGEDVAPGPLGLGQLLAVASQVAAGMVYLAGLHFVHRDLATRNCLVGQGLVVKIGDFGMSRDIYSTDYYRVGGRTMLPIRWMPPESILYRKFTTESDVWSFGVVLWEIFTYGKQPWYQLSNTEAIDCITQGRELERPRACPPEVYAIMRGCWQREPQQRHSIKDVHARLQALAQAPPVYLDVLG

With `COc1cc(Nc2ncc3c(C)nc(-c4cccc(C(F)(F)F)c4)n3n2)cc(OC)c1OC`, the inhibition in assay [1] is 31.8%; in [2], -0.28%; in [3] it was 6.04%; in [4] it was 6.64%; in assay [5] it was 10.5%; in [6], 22.6%. Further, the inhibition in assay [7] was 74.4%; in [8] it was 1.58%; in assay [9], 0.29%; in assay [10], -1.19%; in assay [11] it was -2.22%; in assay [12], 3.55%. Moreover, the inhibition in assay [13] came to 16.9%; in assay [14] it was 2.15%; in assay [15], 6.29%; in assay [16], 15.2%; in assay [17], 48.8%; in assay [18], 0.75%. The inhibition was 3.69% in [19] and 2.69% in assay [20].
Consider `NS(=O)(=O)c1ccc(N/N=C2\C(=O)Nc3ccc(C(=O)NCCCn4ccnc4)cc32)cc1`, for which the inhibition in assay [1] is 59.8%; in [2] it was -0.93%; in assay [3], 7.24%; in assay [4] it was 9.73%; in [5] it was 13.2%; in assay [6] it was 9.31%. Besides, the inhibition is 27.1% in assay [7]; -1.71% in assay [8]; 1.02% in assay [9]; -1.95% in assay [10]; -1.66% in [11]; 3.92% in assay [12]. The inhibition was found to be 10.5% in assay [13]; 2.3% in assay [14]; 5.99% in assay [15]; 6.1% in assay [16]; 16.5% in assay [17]; 0.41% in [18]. In addition, the inhibition worked out at 3.98% in assay [19] and 2.34% in [20].
Consider `COc1cc(C)c(N(C)C(=O)CN(C)C)cc1Nc1nc(Nc2cccc(F)c2C(N)=O)c2cc[nH]c2n1`, for which the inhibition in assay [1] turned out to be 0.99%; in [2], 5.06%; in assay [3], 8.44%; in assay [4], 15.3%; in [5] it was 51.2%; in assay [6], 3.62%. The inhibition in assay [7] is 5.62%; in assay [8], -0.25%; in assay [9], -1.33%; in assay [10], -0.33%; in assay [11], 1.76%; in [12], -0.85%. Further, the inhibition in assay [13] is 1.07%; in assay [14] it was 0.26%; in [15], 2.24%; in [16] it was 1.97%; in assay [17] it was 6.22%; in assay [18] it was 0.62%. The inhibition in assay [19] is 0.64%; in [20], 1.62%.
For the compound `CCC(=O)Nc1ccc(C)c(-c2ccc(C(=O)NCC3CC3)cc2)c1`, the inhibition in assay [1] came out at 6.48%; in [2], 9.18%; in assay [3] it was 7.8%; in assay [5], 3.11%; in assay [6], 6.28%; in assay [7] it was 6.57%. Further, the inhibition in assay [8] was -0.92%; in [9] it was -1.83%; in [10] it was 3.61%; in assay [11], 0.67%; in assay [12], 3.13%; in [13], 2.28%. The inhibition in assay [14] was 4.73%; in assay [15], 6.22%; in [16], -0.12%; in [17], 6.35%; in assay [18], 0.66%; in assay [19], 1.34%. The inhibition in assay [20] was determined as 2%.
On to `Fc1ccc(-c2ncn(CCCN3CCOCC3)c2-c2ccncc2)cc1`, for which the inhibition was 7.08% in assay [1]; -2.7% in assay [2]; 0.97% in [3]; 2.12% in [4]; 4.63% in assay [5]; 3.31% in assay [6]. Besides, the inhibition in assay [7] is 1.01%; in [8], -3.46%; in assay [9], -3.16%; in assay [10], 2.97%; in assay [11], -1.02%; in assay [12], -0.04%. For the same compound, the inhibition in assay [13] is 2.36%; in [14], 1.37%; in [15] it was 1.99%; in assay [16], 0.29%; in assay [17] it was -6.97%; in assay [18], -0.82%. For the same compound, the inhibition is -1.72% in assay [19] and -2.6% in assay [20].
Consider `CCS(=O)(=O)c1ccc(OC)c(Nc2ncc(-c3cccc(-c4ccccc4F)c3)o2)c1`, for which the inhibition in assay [1] came to 51.1%; in assay [2], 2.4%; in assay [3] it was 5.56%; in assay [4] it was 14.2%; in [5], 54.9%; in assay [6] it was 12.6%. Moreover, the inhibition was 74.5% in assay [7]; 8.12% in assay [8]; 30.3% in assay [9]; -3.99% in assay [10]; 1.23% in [11]; 2.94% in [12]. For the same compound, the inhibition came to 12.7% in assay [13]; 3.06% in assay [14]; 19% in [15]; 14.1% in assay [16]; 61.8% in assay [17]; 1.02% in [18]. The values for the inhibition in assay [19] and in assay [20] were 7.85% and 6.39%, respectively.
With `CNC(=O)c1cncc(/C=C/c2c(C)cccc2C)c1`, the inhibition in [1] is 17.6%; in assay [2] it was 1.75%; in assay [3] it was 0.77%; in assay [4] it was -2.1%; in assay [5] it was 1.85%; in assay [6], 17.5%. For the same compound, the inhibition in [7] was 59%; in [8], 2.41%; in assay [9], 9.33%; in [10], 0.05%; in assay [11] it was -0.51%; in assay [12], 5.68%. For the same compound, the inhibition was 38.2% in [13]; -0.16% in assay [14]; 7.69% in [15]; 0.82% in [16]; 16.5% in assay [17]; 0.76% in assay [18]. Also, the inhibition in assay [19] worked out at 9.44%; in assay [20] it was 3.36%.

A word on the inhibition: it is the change of the read-out against control, counted positive when it falls.
